# Test results: PubChem BioAssay AID1508600 (Functional Genomics Laboratory (NCATS/FGL), 2020)
# In all, about 53,000 sequences went through this assay and about 3,700 (7%) were called active. Shown is part of a subset that was picked to be rich in actives. A number with no mark means an inactive call.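 The calls were made as follows: active = gene knockdowns whose robust z-score for IL-1 alpha signal is at least 2 or at most -2, so actives lie on both sides; inactive = the rest.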
# Experiment: Components of the Cytosolic LPS Sensing Pathway: Gene Identification via Genome-wide siRNA Screen;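 also: robust z of the log signal after scaling to non-targeting control siRNA wells of the plate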
# Conditions: RAW264.7 macrophages, IL-1a HTRF, actives lie on both sides, screened at 100 nM (by protocol), cells primed 5 h with Pam3CSK4 first
# Summary of the method: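 Read-out: IL-1a HTRF on supernatant, divided by plate negative-control median ×100, log-transformed and converted to robust z-score. Cells were RAW264.7 given 100 nM siRNA, Pam3CSK4-primed 5 hours, then LipidA-transfected 24 hour.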
row,Sequence,z-score
1,GGUAGAAACUGACCACAUATT against Aifm1,0.917
2,UUUACCUUGUCACCGUCUUTT against Olfr1029,1.03
3,GGAACUUGGCCUACUUAUGTT against C130071C03Rik,0.718
4,GGGCUCGUAAAGAAAGAAGTT against Cep41,-1.15
5,GCCUAGCAAUGACUGGGAUTT against Sdhaf2,-0.635
6,GGAAAUUUUUUCCUUUCCUTT against Olfr211,-0.638
7,GGGUGUGCAUUUGUACUACTT against Smad9,1.21
8,GGCCAAUAAAGACUGGUUUTT against Rps15,1.69
9,GGUCAAAACAAAAGGAGGGTT against Ncf4,0.498
10,ACUUCACGAUGGAAAAAUUTT against Gm9732,-1.63
11,UCCUAGAGUCAUCAUCAUATT against A530064D06Rik,-0.44
12,GGAGACUUUGAAAAAAGACTT against Mrps31,0.5
13,GCAUGGACAAAUGUCCCUGTT against Lce1f,-0.24
14,GGGAUCAAAGAUCAGUUAATT against Pih1d2,-0.98
15,CGAGGAGAAUUUGUAAUGATT against Etfrf1,-0.554
16,GCCAUCGAUACCACAACACTT against Slfn8,-1.61
17,GGAGAUUUACUCACAGUUCTT against Kcnip4,1.26
18,GGCAAACUUAUCUUCUUCUTT against Ahsa1,-1.89
19,CCAAUUUGACCCAUACUAUTT against Crtc2,1.61
20,GGUUUAGCAUCGUCCUAUATT against Crmp1,-0.495
21,GCUUUUCAUACCUGUUUCCTT against 9930111J21Rik2,-0.227
22,GGUAUCAACAUCACGAUUCTT against Mrgpra1,0.487

row,Sequence,z-score
1,GGAGGUUUUCCACCACUUGTT against Efcc1,-2.04 (active)
2,GUUAUCAGGAAGGAAAGCCTT against Sdhaf4,0.248
3,CGUAAAUAUGCCCGUAGUUTT against Bpifa1,0.31
4,GCAACAAUAAAUCGUACAGTT against Nupr1,0.246
5,GCCACAAUGUCCAAAAUUATT against Rab6a,-0.271
6,GGUCAAGUGUAACAAAGAATT against Bcorl1,-0.417
7,GGAGCAAGUGAUGAUGACCTT against Pkp1,-0.263
8,CGCAAUUCAGGUACCAAAUTT against Ndufv1,-0.0623
9,GGAGAUCUAUGACAAGAAATT against Idh1,-0.376
10,GUGCUCUAUGUCUUCACUGTT against Ltb4r2,-1
11,GGUCUAUCAGAUCAUCAAATT against Pde8a,0.584
12,GGAGUUCCAGAAGCUUCUATT against Vwa3b,-1.72
13,GGAUUAAAUCCGAAAAGCUTT against Tmem51,-2.36 (active)
14,CGACCACAUUAUUGGGUUUTT against Senp8,2.62 (active)
15,GCAUAUAAGAGAAGUGCCUTT against Parl,0.298
16,GCAGAUACUGAGAUGCUAUTT against Dkk4,2.24 (active)
17,GCCUUAGGGAGUGUUAAAATT against Spink8,-0.304
18,GCCUCUCAACUUAAUAACATT against Zup1,-0.697
19,GGUGCAUGACCUGACAAAGTT against Fermt3,2.5 (active)
20,GGAAGACAACAACCUAGAATT against Rpn1,-0.894
21,CCUGAAAGCUAAUAUGAAATT against Defb44-ps,0.0593
22,GGCCUUCUAUACUACAGACTT against Hdac1,-1.23

row,Sequence,z-score
1,CCCUUAGGGAGUGCUGUGATT against Gc,-1.85
2,GGCCAAGUUUGACAAGGAATT against Nap1l5,2.32 (active)
3,GCUCAUUCUCAAAGGCUUATT against Rdh12,0.659
4,GGCCUGUGGAAGAAAUACGTT against Pdhb,1.82
5,GUCUUAUACACGUGUGGACTT against Cklf,-0.198
6,GGCGAGUUUAUAGAAGAAATT against Phf19,1.35
7,GGCCUAAAUUGACAAACUUTT against Oga,1.04
8,CCAGAGAGAUACCUGAUCUTT against Tas2r113,-0.993
9,GGACAUCUCCUUGAUCUUGTT against Slc1a5,-0.95
10,GGUAAUGAAUAGGAAACUCTT against Ostm1,-0.773
11,CGUGGAGAUCAUCCACUCATT against Inf2,-2.44 (active)
12,GGAAAAAAAUGCUGUAUACTT against Insm1,-0.599
13,GGCAAUGGCUUGGUCUUUUTT against Mapk6,0.0141
14,GAAGACUUCGUCCUAACAGTT against Ctsg,-0.195
15,GGAAAUGACGAGAAGAAAGTT against Mapt,-0.0597
16,GGUCAUCAGAAUGUGAAAATT against Zfp354a,0.232
17,GCUCAACGAAACAAUACCGTT against Il2rb,0.737
18,GCUUCGUGGCUUUUUAUGATT against Dlgap3,-0.788
19,GCCACUAAGAAUCAGACAUTT against Ryr1,-0.382
20,CCCAUAUCCUAGCUCUCUUTT against Olfr1230,-1.49
21,GAUGAAGAGGCAGGCCAAGTT against Nkx2-4,2.63 (active)
22,GGUGGAAUGAUAGUGUUCATT against Neurl1b,1.67

row,Sequence,z-score
1,GCGGCCACGGGACGGCGGUTT against Hmx2,-0.455
2,GCCGUAUGGCAGGUAUUUUTT against Tmem266,3.27 (active)
3,GUCCUCCAUGAAGAAGCUCTT against Prm3,-0.953
4,GGGUUAUCUAUGCAAAUCCTT against Odc1,0.569
5,GCCUUUGAGGUUAUGAUCATT against Klk7,-1.09
6,GGUCUUUGUACAUCAAUGUTT against Zfp677,-0.241
7,GGAAGCAUGUGAGAGAAAATT against C130026I21Rik,-1.03
8,GGUUUAUACUCAUAACCUGTT against Kifbp,2.03 (active)
9,GGUCACCUUAUAAUUGCCCTT against Btd,-2.83 (active)
10,GGAUACCCUGCUUCCAAAATT against Hpd,2.23 (active)
11,GCCUCAACAUGAUCCCGAGTT against Ccdc172,-3.34 (active)
12,GCUGUCUCGUCAUUUAAGATT against Dym,-0.461
13,CCAGUGGUAUGAGGUUGAATT against Cpne3,0.238
14,GGUCAUGGCUACUUCAUCCTT against Dok7,0.583
15,GGACAUAUAUAGCAAGGAGTT against Polrmt,1.07
16,GGUGAUUGUUAGAGUUAAATT against Syt4,0.934
17,CCAAAUCUCUCAAUUUAGGTT against Taf9b,0.265
18,GGAAGCAAGUAUCCCGAAUTT against Snhg11,-2.58 (active)
19,CCAUUUAUGGAAUACACCUTT against Tmem150b,0.0118
20,GGUCACAGUUGGCAAAGAUTT against Myh11,-0.521
21,CGACACUCAAUGUGAACUUTT against Grtp1,-0.881
22,GGGAUGUAUUUCAACAACUTT against Wwox,0.0276

row,Sequence,z-score
1,GGGAGUGCCUUUAAAACACTT against Satb1,0.882
2,GGUCUUGUGGUGGUACUACTT against Elovl2,1.77
3,GCUAGCUGUUGUAAAAGAATT against Gm4841,-0.507
4,CCAAGGUACUACUGGGAGATT against Sval3,0.268
5,GCACCUUCAGCUAUCUAACTT against Nepn,0.478
6,GGAUGAACUAUACCAUGGCTT against Tmem132c,1.07
7,GGUAUGUAGGAAUUACAGUTT against AI606181,2.49 (active)
8,GGCAUCUUCAUCAAGGAUUTT against Sf3a1,-1.1
9,CCCACUACUGUAAGACAUGTT against Trim46,0.614
10,GGACAAGAUGUUGAGUAUUTT against Plrg1,-2.23 (active)
11,CCUGGCUAUUGGUGAGUGATT against Slc30a3,1.9
12,GGAAUAUUCACAGUCCGAGTT against Zfand3,-2.18 (active)
13,GGCUGAAAAAAGUGGAGAATT against Sh3bgr,2.12 (active)
14,GGAAUCUGUCAUGUGAAUATT against Slc1a5,-0.0766
15,CCAAGUAGAUAGGAAUUAUTT against Eps8,2
16,GGGAAGGAAGAAUUUAUUUTT against 6430571L13Rik,1.24
17,GGAAAGUUGUGAACUCUAATT against Olfr1157,0.583
18,GCAGUCACCUUCAAAAAAATT against Zfp960,1.08
19,GCACAUUGUCUAGUAGUAATT against Zfp280d,-0.622
